Among the data in PubChem BioAssay (NCI) are growth values, retold here.

Molecules are shown by their SMILES. Compounds without any hit were thinned out: in the full panel of roughly 83,000, 20% have a hit.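 Negative percent growth values reflect cell death: -40 means 40% of the cells present at the start died, and -100 means all died.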 Unmarked numbers belong to inactive results. Active and inactive are the calls of the source. Rule for the calls: active = growth percent below 10; inactive = the rest.

Assay in all cases: NCI-60 one-dose screen, 48 h (100 = growth as untreated, 0 = no growth, -100 = all killed)
Conditions in all cases: 10 µM unless noted

The test system of experiment [1] is T-47D breast.
In experiment [2] the test system is BT-549 breast.
The test system of experiment [3] is MDA-MB-435 melanoma.
In experiment [4] the test system is SW-620 colon.
Experiment [5] has as its system MCF7 breast.
For experiment [6], the system named is HCT-116 colon.
Experiment [7] has as its system HCC-2998 colon.
Experiment [8] relates to KM12 colon.

As to `CC1=C(SCC(=O)OCCCCCC(C)C)C(=O)c2ccccc2C1=O`, the growth in experiment [1] is 74.3%; in experiment [2], 94.4%; in experiment [3] it was 102%; in experiment [4], 99.3%; in experiment [5], 72.1%; in experiment [6], 89.7%. The growth in experiment [7] is 110%; in experiment [8], 91.2%.
On to `Cn1c(SCC(=O)c2ccco2)nc2ccccc2c1=O`, for which the growth in experiment [1] was 55.3%; in experiment [2], 96.5%; in experiment [3] it was 105%; in experiment [4], 111%; in experiment [5], 18.3%; in experiment [6], 102%. The growth was 112% in experiment [7] and 86.3% in experiment [8].
On to `NS(=O)(=O)c1ccc(Nc2nc(N/N=C/C=C/c3ccccc3)nc(Nc3ccccc3)n2)cc1`, for which the growth in experiment [1] was 18.9%; in experiment [2], 65.9%; in experiment [3] it was 51.6%; in experiment [4], 51.1%; in experiment [5] it was 16%; in experiment [6], 29.5%. The growth in experiment [7] was 38.3%; in experiment [8] it was 55.4%.
As to `CCc1cccc2c3c(sc12)C(c1ccc(F)cc1)C(C#N)=C(/N=C/c1ccc(Cl)cc1)O3` (stereo not drawn), the growth is 30.7% in experiment [1]; 2.79% (active) in experiment [2]; -5.71% (active) in experiment [3]; 37.6% in experiment [4]; 14% in experiment [5]; 11.4% in experiment [6]. Besides, the growth was 10.3% in experiment [7] and 16.1% in experiment [8].
On to `N#C/C(=C\c1cccc2c1OCO2)C(=O)Nc1sc2c(c1C#N)CCCC2`, for which the growth in experiment [1] was 93.8%; in experiment [2] it was 107%; in experiment [3] it was 103%; in experiment [4], 106%; in experiment [5], 97.6%; in experiment [6], 98.4%. Also, the growth in experiment [7] is 120%; in experiment [8], 103%.
Regarding `CC(=O)c1cc(C(=O)N2c3ccccc3Sc3ccccc32)n2c1ccc1ccccc12`, the growth was 75.5% in experiment [1]; 52.6% in experiment [2]; 3.08% (active) in experiment [3]; 41.6% in experiment [4]; 30.5% in experiment [5]; 25.6% in experiment [6]. Also, the growth was 87.8% in experiment [7] and 44.6% in experiment [8].
In the case of `C/C(=N\NC(N)=S)c1nnn(-c2ccc([N+](=O)[O-])cc2)c1C`, the growth in experiment [1] is 92%; in experiment [2], 95.5%; in experiment [3] it was 102%; in experiment [4], 94.9%; in experiment [5] it was 91.9%; in experiment [6], 98.6%. Besides, the growth was 100% in experiment [7] and 96.8% in experiment [8].
As to `C#C[C@]1(O)CC[C@H]2[C@@H]3CC=C4c5sc(Nc6cccc(F)c6)nc5CC[C@]4(C)[C@H]3CC[C@@]21C`, the growth in experiment [1] was 29.9%; in experiment [2] it was 19.4%; in experiment [3], 29.9%; in experiment [4], 8.9% (active); in experiment [5], 0.863% (active); in experiment [6], 2.09% (active). The growth in experiment [7] was 42%; in experiment [8] it was 13.7%.
`CC(C)(C)OC(=O)Nc1ccc(-c2cccc(Oc3ccc4nnc(Cl)n4n3)c2)cc1`: the growth in experiment [1] was 59.3%; in experiment [2], 58.8%; in experiment [3], 83.7%; in experiment [4], 97.3%; in experiment [5], 74.8%; in experiment [6], 43.9%. The growth is 109% in experiment [7] and 88.2% in experiment [8].
For `Cc1ccc(-c2csc(N/N=C/c3cccs3)n2)cc1`, the growth in experiment [1] is 72.6%; in experiment [2] it was 112%; in experiment [3], 98%; in experiment [4], 108%; in experiment [5] it was 70.8%; in experiment [6], 70%. Also, the growth in experiment [7] is 115%; in experiment [8], 90.8%.
Consider `COc1cc(C(=O)c2cc(C(C)=O)c3cccc(C)n23)cc(OC)c1OC`, for which the growth was 20.3% in experiment [1]; 25.8% in experiment [2]; -30.1% (active) in experiment [3]; 26% in experiment [4]; 20.3% in experiment [5]; 16.6% in experiment [6]. The growth was 61.1% in experiment [7] and 29.8% in experiment [8].
Turning to `NS(=O)(=O)c1ccc(CCn2c(-c3ccc(C(=O)O)cc3)nc(-c3ccccc3)c2-c2ccccc2)cc1`, the growth in experiment [1] was 104%; in experiment [2] it was 104%; in experiment [3], 98.8%; in experiment [4], 98.6%; in experiment [5], 93.6%; in experiment [6], 101%. Moreover, the values for the growth in experiment [7] and in experiment [8] were 108% and 107%, respectively.
Regarding `COc1cccc(N2CCN(C3=C(Cl)C(=O)c4ncccc4C3=O)CC2)c1`, the growth in experiment [1] was -48.1% (active); in experiment [2], 105%; in experiment [3], 3.36% (active); in experiment [4] it was 14.3%; in experiment [5] it was 19.1%; in experiment [6], 1.4% (active). Also, the growth is 106% in experiment [7] and 94.5% in experiment [8].
On to `CCOC(=O)c1ccccc1NC1=C(Cl)C(=O)c2nc(C)ccc2C1=O`, for which the growth in experiment [1] was 92.8%; in experiment [2], 114%; in experiment [3] it was 111%; in experiment [4] it was 94.8%; in experiment [5], 87.5%; in experiment [6], 99.1%. For the same compound, the growth is 97.2% in experiment [7] and 105% in experiment [8].
In the case of `COc1cc2cc(Oc3ccc(NC(=O)c4cc(C(F)(F)F)cc(C(F)(F)F)c4)cc3)c(C)nc2cc1OCCN1CCOCC1`, the growth is 84.7% in experiment [1]; 71.4% in experiment [2]; 65.4% in experiment [3]; 97.2% in experiment [4]; 26.4% in experiment [5]; 11.9% in experiment [6]. Further, the growth in experiment [7] is 113%; in experiment [8], 73.5%.
Turning to `O=C(CCl)Nc1ccc(NC(=O)c2cc(Cl)ccc2O)c(Cl)c1`, the growth is 81.3% in experiment [1]; 65.8% in experiment [2]; 66% in experiment [3]; 35.2% in experiment [4]; 29.1% in experiment [5]; 39% in experiment [6]. Also, the results for the growth in experiment [7] and in experiment [8] were 105% and 75.8%, respectively.
